Assay outcomes deposited in PubChem by several laboratories.
A selection: hits, their analogues and other compounds. The true share with any hit is near 4%.
ADAM10 inh – human ADAM10 inhibitors, primary screen, biochemical, QFRET, HTS; 370,000 tested, 0.62% active; Disintegrin and metalloproteinase domain-containing protein 10 (Homo sapiens), O14672; recombinant ADAM10, EDANS/DABCYL FRET peptide cleavage, 3 h; inhibition, % at 7 µM; AID 720582, 2013;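 active = inhibition above a per-campaign cutoff equal to the mean of compounds falling between control-based bounds plus 3 SD, cut at about 20% in these data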;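 note: 0% = DMSO wells while the 100% control is not disclosed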
FAS TE block – FAS thioesterase domain inhibitors, primary screen, biochemical, fluorescence intensity, uHTS; AID 602261, 2012; 360,000 tested, 0.67% active; inhibition, % at 15 µM; Fatty acid synthase (Homo sapiens), P49327; recombinant FAS-TE, OMFH fluorogenic substrate, fluorescence endpoint;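 active = compounds whose normalised, plate-corrected inhibition of enzyme fluorescence in the single-dose primary screen is 50% or more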;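 note: 0% = DMSO with enzyme and 100% = substrate without enzyme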
aDG glyco up – activators of alpha-DG glycosylation, primary screen, uHTS, Pro5-aDG cells, AlphaScreen. activation, % at 10 µM. alpha-DG glycosylation AlphaScreen (IIH6); 0% Pro5, 100% B10-LARGE cell signal. 360,000 tested, 0.22% active;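 active = activation of at least 8% versus controls, or a plate z-score of at least 8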;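 note: Pro5 are CHO cells carrying HIG-tagged alpha-DG that lacks glycosylation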
ADAM17 inh – ADAM17 inhibitors, primary screen, biochemical, QFRET; recombinant ADAM17, EDANS/DABCYL FRET peptide cleavage; Disintegrin and metalloproteinase domain-containing protein 17 (Homo sapiens), P78536; 370,000 tested, 0.83% active; inhibition, % at 6.95 µM;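 active = inhibition above the mean of compounds lying between control limits plus 3 SD, set per campaign, cut at about 8.5% in these data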;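 note: 0% = DMSO-only wells as the low control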
Target sequence (P78536 215-824 limits assumed): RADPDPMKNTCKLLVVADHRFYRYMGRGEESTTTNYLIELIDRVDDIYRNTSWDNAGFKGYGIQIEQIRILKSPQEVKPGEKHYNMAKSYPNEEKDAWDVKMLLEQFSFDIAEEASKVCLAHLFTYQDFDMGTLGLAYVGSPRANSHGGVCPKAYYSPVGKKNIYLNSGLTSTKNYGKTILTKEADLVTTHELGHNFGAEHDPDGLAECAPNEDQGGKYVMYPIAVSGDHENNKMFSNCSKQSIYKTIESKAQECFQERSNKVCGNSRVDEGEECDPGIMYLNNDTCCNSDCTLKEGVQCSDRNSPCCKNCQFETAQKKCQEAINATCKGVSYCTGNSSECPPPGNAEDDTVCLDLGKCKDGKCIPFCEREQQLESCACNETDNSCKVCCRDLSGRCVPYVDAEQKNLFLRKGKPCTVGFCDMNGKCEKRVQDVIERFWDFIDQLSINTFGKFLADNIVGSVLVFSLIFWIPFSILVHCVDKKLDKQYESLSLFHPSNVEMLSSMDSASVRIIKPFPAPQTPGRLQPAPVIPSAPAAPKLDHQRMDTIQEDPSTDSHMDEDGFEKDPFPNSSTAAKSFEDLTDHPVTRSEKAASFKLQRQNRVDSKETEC
NR3A LBD binder – binders of NR3A ligand-binding domain, primary screen, biophysical, differential scanning fluorimetry, uHTS. AID 1259313, 2017. Tm shift relative to glycine control, % at 25 µM. 340,000 tested, 2.5% active. NR3A LBD differential scanning fluorimetry, Tm shift; 0% = protein alone, 100% = glycine-bound protein;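 active = melting temperature shift of at least 10% of the positive control shift, at one fixed dose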
The depositor's hits bear a star; i = inactive; · = no result given.

SMILES | ADAM10 inh | FAS TE block | aDG glyco up | ADAM17 inh | NR3A LBD binder
CSc1nnc(-c2cnccn2)n1Cc1ccccc1 | 0 | -7 | 0 | -5 | 1
O=C(CN1C(=O)S/C(=C\c2ccc(O)cc2)C1=O)c1ccccc1 | 8 | -2 | -1 | 4 | 10*
COc1ccc(-c2nc(-c3ccc(NC(=O)c4ccc(Br)o4)cc3)no2)cc1OC | 1 | 11 | 0 | -3 | 26*
CCN(C(=O)COC(=O)c1c(C)nsc1NC)c1ccccc1 | 4 | -5 | 0 | -1 | -2
CC(=O)c1ccc(NC(=O)CCC(=O)OCC(=O)c2cccc([N+](=O)[O-])c2)cc1 | · | -1 | 0 | · | 62*
C[C@@H](C(=O)NCC1CC1)[C@@H]1C[C@@]1(C)[C@@H](NC(=O)OCc1ccccc1)c1ccccc1 | 1 | -2 | 1 | 6 | 2
COc1ccccc1NC(=O)C(C)OC(=O)CCC1CCCCC1 (configuration not stated) | -3 | 24 | 0 | 2 | 11*
CCOC(=O)/C(C#N)=C1/C=CN(c2ccc(C)cc2)C=N1 | 13 | -5 | 0 | 8 | 1
COc1ccc(/C=C2/C(=O)N(c3ccccc3)N=C2C)cc1OC | 14 | -6 | 0 | 2 | 1
COc1ccc(NC(=O)c2cc(-c3ccc(C)cc3O)n[nH]2)c(OC)c1 | 0 | -1 | 0 | -2 | 38*
Cc1ccc(NC(=O)c2ccc(NS(=O)(=O)c3cccc4cccnc34)cc2)cc1 | · | 14 | 0 | · | 28*
CC(C)(O)C#Cc1ccc(CNC[C@H]2O[C@@H](n3cnc4c(N)ncnc43)[C@H](O)[C@@H]2O)s1 | -11 | -12 | 0 | -4 | 13*
CN(C)c1ccc(CNCCC2(O)CCOC(C)(C)C2)cc1 (configuration not stated) | 5 | -10 | 0 | -2 | -9
O=C(CSc1nc2ccccc2c(=O)n1-c1ccc(F)cc1F)NC1CC1 | -3 | -6 | 0 | 4 | ·
CSc1ncccc1C(=O)N1CCN(S(=O)(=O)c2ccc3ccccc3c2)CC1 | -5 | 13 | 0 | -7 | 2
O=C(COC(=O)c1cn(-c2ccccc2)nc1-c1ccc(F)cc1)Nc1ncc(Cl)cc1Cl | -17 | 4 | 0 | -4 | 0
CN1CCN(S(=O)(=O)c2ccc(NC(=O)C(C)(C)C)cc2)CC1 | 3 | -5 | 0 | -1 | 11*
NS(=O)(=O)c1ccc(CCNC(=O)COC(=O)c2cc([N+](=O)[O-])ccc2N2CCOCC2)cc1 | -1 | 14 | 0 | -2 | -1
Cc1ccc(NC(=S)c2nc3ccccc3[nH]2)cc1 | 14 | 10 | 0 | 4 | -7
Cc1ccc(NC(=O)N2N=C(c3ccc(F)cc3)CC2c2ccc(F)cc2)cc1 (configuration not stated) | 3 | 24 | 0 | 3 | 19*
Cc1ccc(C(=O)Nc2cnc3ccccn3c2=O)cc1 | -22 | -5 | 0 | -9 | 0
O=C(NCC1CCCO1)c1nn2c(c1Cl)NC(c1ccc(F)cc1)CC2C(F)(F)F (configuration not stated) | 0 | -3 | 0 | -4 | -1
CCOC(=O)c1sc2nc(-c3cccnc3)ccc2c1N | -1 | 5 | 0 | -6 | 20*
O=C1c2cccc3c([N+](=O)[O-])ccc(c23)C(=O)N1c1nccs1 | 0 | -129 | 1 | -2 | 10*
Cc1[nH]n(-c2ccccc2)c(=O)c1/C=N/N1C(=O)c2ccc3c4c(ccc(c24)C1=O)CC3 | -69 | 24 | 0 | -19 | -16
SMILES | ADAM10 inh | FAS TE block | aDG glyco up | ADAM17 inh | NR3A LBD binder
Cc1ccccc1CN1CCNC(=O)C1CC(=O)NCCN1CCCCC1=O (configuration not stated) | -23 | -9 | 0 | -7 | 11*
CC(=O)Nc1ccc(NC(=O)/C=C/c2cccc(C(F)(F)F)c2)cc1 | -49 | -3 | 0 | -19 | 18*
Cn1cc(CN2CCC(n3nccc3NC(=O)c3ccc4c(c3)OCO4)CC2)cn1 | -14 | -5 | 0 | -2 | ·
CCN1CCN(C(=O)NCc2ccccc2)CC1 | -3 | -6 | 0 | -4 | -3
C[C@H](CO)N1C[C@H](C)[C@@H](CN(C)C(=O)NC2CCCCC2)Oc2ccc(NS(=O)(=O)c3cn(C)cn3)cc2C1=O | 4 | -8 | 0 | -3 | -4
O=C(COc1cc(Cl)c(Cl)cc1Cl)NC(=O)Nc1ccc2c(c1)OCCO2 | -1 | -2 | 0 | -3 | 19*
CCCC(NC(=O)Cc1c(C)c2cc3c(C)c(C)oc3c(C)c2oc1=O)C(=O)N[C@@H](Cc1ccccc1)C(=O)O (some centres not stated) | -154 | -10 | 0 | -40 | 0
OCCCCc1nccc2c1[nH]c1ccccc12 | i | -5 | 0 | -363 | 12*
CCc1ccc2c(c1)C(=O)c1ccccc1C2=O | 0 | 10 | 1 | -3 | 18*
C#CCOCCOCCOCCNc1nc(N2CCN(C(=O)[C@H]([C@@H](C)O)n3cc(CCCCN)nn3)CC2)nc(N2CCN(C(=O)[C@H](CCCCN)n3cc(CCC(=O)O)nn3)CC2)n1 | 6 | 0 | 1 | 2 | 2
CC(Nc1nc2ncn(Cc3ccccc3)c2c(=O)[nH]1)C(=O)O (configuration not stated) | -9 | -10 | 0 | -4 | 15*
CCOC(=O)c1ccc(N2C(=O)c3n[nH]c(C)c3C2c2ccccn2)cc1 (configuration not stated) | -6 | -4 | 4.6* | -2 | -1
C[C@@H]1CN([C@H](C)CO)C(=O)c2cc(NC(=O)Nc3ccc(F)cc3)ccc2O[C@H]1CN(C)C(=O)Nc1ccc(C(F)(F)F)cc1 | · | 19 | 0 | · | 9
NS(=O)(=O)c1ccc(N/N=C/c2ccccc2C(=O)O)c([N+](=O)[O-])c1 | 4 | -4 | 0 | 2 | -1
Nc1c(-c2cccc(Cl)c2)cnn1-c1cccc(C(F)(F)F)c1 | 19 | 36 | 0 | 8.6* | -11
CCOC(=O)COc1ccc(S(=O)(=O)N2CCN(c3ccccc3F)CC2)cc1 | 7 | 21 | 0 | 0 | 2
C/C(=N/NS(=O)(=O)c1cc(C)ccc1C)c1c[nH]c2ccccc12 | -12 | 5 | 0 | -2 | 29*
Cc1ccccc1OC(C)C(=O)NCCC1=CCCCC1 (configuration not stated) | -15 | 10 | 0 | -4 | 10
CCc1ccc(-c2cc(C(=O)NN3CCOCC3)c3ccccc3n2)cc1 | -34 | -8 | 1 | -15 | 11*
CN(CC(=O)Nc1ccccc1)CC(=O)Nc1ccccc1Cl | -12 | 0 | 0 | -2 | -2
CCCCCn1c(CN2CCN(c3cc(Cl)ccc3C)CC2)nc2c1c(=O)[nH]c(=O)n2C | 0 | 25 | 2 | -3 | 24*
C=Cc1c(C)c2cc3[nH]c(cc4nc(cc5nc(cc1[nH]2)C(C)=C5CCC(=O)O)C(CCC(=O)O)=C4C)c(C)c3C=C | -21 | 1 | 73* | -3 | -1
C[C@H](CO)N1C[C@H](C)[C@@H](CN(C)C(=O)Nc2ccc(C(F)(F)F)cc2)Oc2ccc(NC(=O)Nc3ccc4c(c3)OCO4)cc2C1=O | 4 | 16 | 0 | 4 | 11*
